According to the supplement of paper PMC11732987, “Enantioselective OTUD7B fragment discovery through chemoproteomics screening and high-throughput optimisation” (Communications Chemistry, 2025):

Experiments:
Test in all cases: log2 ratio of Biotin-Ahx-Ub-VS probe labelling (fragment/DMSO); higher = less target engagement (more negative = stronger competition), active = hit call of the paper (q ≤ 0.05, log2 ratio ≤ -1)
Details in all cases: compound concentration: 200 uM; treatment time: 3 h
USP42 = target: T1, USP42 (UniProt Q9H9J4)
T1 sequence (whole entry): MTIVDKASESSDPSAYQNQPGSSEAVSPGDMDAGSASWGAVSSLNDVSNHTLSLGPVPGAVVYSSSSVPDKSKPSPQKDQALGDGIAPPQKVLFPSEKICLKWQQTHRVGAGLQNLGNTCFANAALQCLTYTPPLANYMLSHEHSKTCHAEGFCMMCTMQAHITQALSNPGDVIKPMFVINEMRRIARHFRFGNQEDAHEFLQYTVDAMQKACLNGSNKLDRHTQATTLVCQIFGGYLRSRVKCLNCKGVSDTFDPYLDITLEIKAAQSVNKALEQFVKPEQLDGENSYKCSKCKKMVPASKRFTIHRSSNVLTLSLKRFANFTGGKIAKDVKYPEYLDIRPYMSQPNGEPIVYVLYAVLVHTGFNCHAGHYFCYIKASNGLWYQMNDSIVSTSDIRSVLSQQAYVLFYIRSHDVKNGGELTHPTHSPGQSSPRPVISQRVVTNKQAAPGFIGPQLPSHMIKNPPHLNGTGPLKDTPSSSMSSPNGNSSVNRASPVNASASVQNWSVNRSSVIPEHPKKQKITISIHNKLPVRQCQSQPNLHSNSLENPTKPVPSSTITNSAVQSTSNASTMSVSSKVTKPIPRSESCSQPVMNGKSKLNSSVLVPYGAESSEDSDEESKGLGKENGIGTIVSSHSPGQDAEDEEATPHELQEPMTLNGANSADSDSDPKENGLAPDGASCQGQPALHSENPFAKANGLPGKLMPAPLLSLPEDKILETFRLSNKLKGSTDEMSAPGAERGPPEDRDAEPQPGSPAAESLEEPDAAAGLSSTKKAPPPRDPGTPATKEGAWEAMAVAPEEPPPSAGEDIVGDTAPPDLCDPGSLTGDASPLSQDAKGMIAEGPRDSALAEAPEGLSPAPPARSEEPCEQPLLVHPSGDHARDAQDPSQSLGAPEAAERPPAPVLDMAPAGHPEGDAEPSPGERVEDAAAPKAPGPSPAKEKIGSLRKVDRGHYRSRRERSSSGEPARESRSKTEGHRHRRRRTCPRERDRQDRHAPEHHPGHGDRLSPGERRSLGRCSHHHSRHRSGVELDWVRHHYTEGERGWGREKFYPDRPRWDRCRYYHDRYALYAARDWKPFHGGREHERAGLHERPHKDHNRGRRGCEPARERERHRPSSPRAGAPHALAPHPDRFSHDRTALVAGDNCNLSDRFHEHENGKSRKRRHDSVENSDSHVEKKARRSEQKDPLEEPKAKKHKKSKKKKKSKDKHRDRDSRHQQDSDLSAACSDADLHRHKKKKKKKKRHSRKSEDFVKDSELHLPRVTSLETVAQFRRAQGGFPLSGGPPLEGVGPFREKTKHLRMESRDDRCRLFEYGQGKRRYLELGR
Method in brief: (§1)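 Labelled DUBs from HEK293T lysate were NeutrAvidin-enriched, digested with LysC and trypsin, and run by diaPASEF LC-MS/MS. Before that, each 495 µg sample in Tris/CHAPS/IGEPAL buffer with protease inhibitors was treated in triplicate with fragment at 200 µM or vehicle for 3 h, then with Biotin-Ahx-Ub-VS at 0.5 µM final for 1 h. Values are average log2 ratios of fragment over vehicle by unpaired t-test, based on global-median-normalised Spectronaut label-free quantities from proteins with ≥2 unique peptides.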

USP46 = USP46 (UniProt P62068)
Method in brief: as §1

USP47 = target: T2, USP47 (UniProt Q96K76)
T2 sequence (whole entry): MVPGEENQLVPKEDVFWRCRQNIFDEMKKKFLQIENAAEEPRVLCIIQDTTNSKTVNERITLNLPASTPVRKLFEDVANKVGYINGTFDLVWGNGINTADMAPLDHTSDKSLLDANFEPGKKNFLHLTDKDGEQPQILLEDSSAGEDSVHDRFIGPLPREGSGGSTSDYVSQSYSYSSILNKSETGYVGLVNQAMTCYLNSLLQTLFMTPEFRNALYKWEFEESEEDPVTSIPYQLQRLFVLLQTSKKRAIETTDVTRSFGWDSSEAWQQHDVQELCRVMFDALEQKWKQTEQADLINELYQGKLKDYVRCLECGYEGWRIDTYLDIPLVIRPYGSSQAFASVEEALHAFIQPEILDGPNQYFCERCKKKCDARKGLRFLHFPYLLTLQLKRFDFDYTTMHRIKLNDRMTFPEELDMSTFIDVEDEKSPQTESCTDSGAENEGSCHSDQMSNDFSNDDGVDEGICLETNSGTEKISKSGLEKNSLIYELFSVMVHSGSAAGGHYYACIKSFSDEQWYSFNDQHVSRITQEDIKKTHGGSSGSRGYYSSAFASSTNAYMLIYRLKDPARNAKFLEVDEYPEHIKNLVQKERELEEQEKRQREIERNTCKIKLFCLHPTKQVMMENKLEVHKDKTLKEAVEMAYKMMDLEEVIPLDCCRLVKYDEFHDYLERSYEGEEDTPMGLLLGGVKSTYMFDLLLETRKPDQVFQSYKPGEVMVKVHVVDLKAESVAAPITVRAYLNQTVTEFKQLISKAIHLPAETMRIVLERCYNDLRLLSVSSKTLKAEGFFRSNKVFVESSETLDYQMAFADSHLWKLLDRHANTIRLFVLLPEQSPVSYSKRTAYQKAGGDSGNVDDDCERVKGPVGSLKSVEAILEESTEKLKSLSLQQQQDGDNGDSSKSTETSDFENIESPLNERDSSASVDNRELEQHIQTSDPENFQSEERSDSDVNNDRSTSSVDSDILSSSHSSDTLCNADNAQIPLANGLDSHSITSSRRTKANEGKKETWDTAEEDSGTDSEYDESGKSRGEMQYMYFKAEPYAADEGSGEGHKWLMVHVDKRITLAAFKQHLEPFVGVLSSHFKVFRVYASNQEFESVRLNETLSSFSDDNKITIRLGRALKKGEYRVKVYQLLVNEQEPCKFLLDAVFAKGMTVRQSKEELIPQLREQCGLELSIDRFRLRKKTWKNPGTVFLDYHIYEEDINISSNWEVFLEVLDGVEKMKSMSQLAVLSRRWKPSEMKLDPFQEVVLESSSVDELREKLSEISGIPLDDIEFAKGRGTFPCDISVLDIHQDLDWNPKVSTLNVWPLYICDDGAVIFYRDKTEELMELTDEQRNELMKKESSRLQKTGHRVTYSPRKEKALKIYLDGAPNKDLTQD
Method in brief: as §1

USP48 = target: T3, USP48 (UniProt Q86UV5)
T3 sequence (whole entry): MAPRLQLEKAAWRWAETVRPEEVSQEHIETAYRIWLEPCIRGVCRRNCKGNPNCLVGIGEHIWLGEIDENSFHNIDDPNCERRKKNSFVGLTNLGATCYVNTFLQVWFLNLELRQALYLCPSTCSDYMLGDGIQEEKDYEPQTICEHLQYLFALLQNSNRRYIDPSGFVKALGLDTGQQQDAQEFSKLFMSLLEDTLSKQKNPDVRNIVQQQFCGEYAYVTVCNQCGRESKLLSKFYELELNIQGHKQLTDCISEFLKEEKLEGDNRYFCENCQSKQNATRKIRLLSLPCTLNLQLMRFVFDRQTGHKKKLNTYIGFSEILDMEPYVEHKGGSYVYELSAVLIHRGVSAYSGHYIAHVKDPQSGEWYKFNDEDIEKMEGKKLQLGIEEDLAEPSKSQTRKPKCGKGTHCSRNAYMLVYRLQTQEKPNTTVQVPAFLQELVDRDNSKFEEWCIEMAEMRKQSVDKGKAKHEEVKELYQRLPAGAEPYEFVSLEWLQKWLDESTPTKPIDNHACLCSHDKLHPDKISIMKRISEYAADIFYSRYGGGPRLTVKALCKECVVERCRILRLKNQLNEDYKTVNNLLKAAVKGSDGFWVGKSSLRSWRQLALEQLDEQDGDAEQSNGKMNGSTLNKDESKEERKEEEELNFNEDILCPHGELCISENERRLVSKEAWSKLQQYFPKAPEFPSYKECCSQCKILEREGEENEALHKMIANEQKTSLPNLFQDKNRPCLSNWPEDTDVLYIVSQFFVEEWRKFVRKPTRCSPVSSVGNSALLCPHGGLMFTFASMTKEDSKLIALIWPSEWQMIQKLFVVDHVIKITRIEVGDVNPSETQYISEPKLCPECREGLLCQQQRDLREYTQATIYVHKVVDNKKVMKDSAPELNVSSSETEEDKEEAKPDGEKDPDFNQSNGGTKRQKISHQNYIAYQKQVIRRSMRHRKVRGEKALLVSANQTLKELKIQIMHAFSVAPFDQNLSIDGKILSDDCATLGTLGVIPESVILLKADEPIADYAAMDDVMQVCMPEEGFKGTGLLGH
Method in brief: as §1

USP5 = target: T4, USP5 (UniProt P45974)
T4 sequence (whole entry): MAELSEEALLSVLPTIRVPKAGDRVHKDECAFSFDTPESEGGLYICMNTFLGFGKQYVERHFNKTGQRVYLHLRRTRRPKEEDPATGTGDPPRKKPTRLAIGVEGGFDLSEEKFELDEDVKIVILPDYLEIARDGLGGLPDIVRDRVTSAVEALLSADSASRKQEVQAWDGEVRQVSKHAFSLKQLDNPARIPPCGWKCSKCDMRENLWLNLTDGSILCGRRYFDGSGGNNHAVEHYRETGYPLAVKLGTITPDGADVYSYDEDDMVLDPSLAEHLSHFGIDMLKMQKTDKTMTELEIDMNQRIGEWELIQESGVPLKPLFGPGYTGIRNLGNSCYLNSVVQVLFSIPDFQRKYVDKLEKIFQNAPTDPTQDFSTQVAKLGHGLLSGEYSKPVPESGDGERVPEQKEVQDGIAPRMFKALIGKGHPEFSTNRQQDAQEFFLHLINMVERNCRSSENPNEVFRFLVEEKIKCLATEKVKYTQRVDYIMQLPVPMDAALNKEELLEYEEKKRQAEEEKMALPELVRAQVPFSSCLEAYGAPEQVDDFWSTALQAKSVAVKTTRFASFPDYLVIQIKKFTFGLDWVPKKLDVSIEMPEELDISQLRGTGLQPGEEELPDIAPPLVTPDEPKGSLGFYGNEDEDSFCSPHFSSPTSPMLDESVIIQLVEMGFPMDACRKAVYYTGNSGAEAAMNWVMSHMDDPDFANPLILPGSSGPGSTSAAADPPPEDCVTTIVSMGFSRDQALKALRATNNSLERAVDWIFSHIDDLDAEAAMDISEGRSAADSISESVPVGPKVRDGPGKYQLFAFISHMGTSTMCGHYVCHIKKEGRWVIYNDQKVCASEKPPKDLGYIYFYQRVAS
Method in brief: as §1

USP54 = USP54 (UniProt Q70EL1)
Method in brief: as §1

USP7 = USP7 (UniProt Q93009)
Method in brief: as §1

USP8 = target: T5, USP8 (UniProt P40818)
T5 sequence (whole entry): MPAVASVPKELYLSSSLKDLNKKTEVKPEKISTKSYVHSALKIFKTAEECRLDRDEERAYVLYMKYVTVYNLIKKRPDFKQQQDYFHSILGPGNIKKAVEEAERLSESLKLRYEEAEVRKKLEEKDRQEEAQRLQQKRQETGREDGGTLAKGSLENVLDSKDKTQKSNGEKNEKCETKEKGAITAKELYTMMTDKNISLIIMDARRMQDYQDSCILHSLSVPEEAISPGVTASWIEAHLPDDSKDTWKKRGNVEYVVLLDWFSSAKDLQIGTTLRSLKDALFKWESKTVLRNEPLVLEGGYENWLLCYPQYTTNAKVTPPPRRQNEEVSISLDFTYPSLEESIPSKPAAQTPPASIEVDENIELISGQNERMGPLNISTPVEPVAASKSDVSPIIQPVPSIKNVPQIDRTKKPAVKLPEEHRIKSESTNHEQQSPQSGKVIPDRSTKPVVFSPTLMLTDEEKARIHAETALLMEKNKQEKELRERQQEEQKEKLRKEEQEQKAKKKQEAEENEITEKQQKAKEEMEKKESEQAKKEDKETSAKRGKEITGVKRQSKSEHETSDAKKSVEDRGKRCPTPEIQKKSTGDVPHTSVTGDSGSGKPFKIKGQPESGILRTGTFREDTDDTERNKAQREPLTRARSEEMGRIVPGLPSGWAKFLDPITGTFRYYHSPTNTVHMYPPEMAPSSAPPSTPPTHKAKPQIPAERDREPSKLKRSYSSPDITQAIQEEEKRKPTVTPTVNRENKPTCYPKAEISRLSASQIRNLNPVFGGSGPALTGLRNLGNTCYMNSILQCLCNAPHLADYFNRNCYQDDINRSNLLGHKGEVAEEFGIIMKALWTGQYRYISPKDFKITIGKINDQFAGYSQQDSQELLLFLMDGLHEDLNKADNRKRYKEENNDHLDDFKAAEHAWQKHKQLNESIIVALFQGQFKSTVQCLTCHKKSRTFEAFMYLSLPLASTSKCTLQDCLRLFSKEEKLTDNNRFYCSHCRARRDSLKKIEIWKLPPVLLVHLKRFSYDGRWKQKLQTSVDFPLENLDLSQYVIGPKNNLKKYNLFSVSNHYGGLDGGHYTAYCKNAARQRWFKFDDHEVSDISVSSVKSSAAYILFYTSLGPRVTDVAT
Method in brief: as §1

USP9X = USP9X (UniProt Q93008)
Method in brief: as §1

UniProt O00487 = target: UniProt O00487
Method in brief: as §1

Measured: log2 ratio of Biotin-Ahx-Ub-VS probe labelling

USP9X, sequence (Q93008 whole entry): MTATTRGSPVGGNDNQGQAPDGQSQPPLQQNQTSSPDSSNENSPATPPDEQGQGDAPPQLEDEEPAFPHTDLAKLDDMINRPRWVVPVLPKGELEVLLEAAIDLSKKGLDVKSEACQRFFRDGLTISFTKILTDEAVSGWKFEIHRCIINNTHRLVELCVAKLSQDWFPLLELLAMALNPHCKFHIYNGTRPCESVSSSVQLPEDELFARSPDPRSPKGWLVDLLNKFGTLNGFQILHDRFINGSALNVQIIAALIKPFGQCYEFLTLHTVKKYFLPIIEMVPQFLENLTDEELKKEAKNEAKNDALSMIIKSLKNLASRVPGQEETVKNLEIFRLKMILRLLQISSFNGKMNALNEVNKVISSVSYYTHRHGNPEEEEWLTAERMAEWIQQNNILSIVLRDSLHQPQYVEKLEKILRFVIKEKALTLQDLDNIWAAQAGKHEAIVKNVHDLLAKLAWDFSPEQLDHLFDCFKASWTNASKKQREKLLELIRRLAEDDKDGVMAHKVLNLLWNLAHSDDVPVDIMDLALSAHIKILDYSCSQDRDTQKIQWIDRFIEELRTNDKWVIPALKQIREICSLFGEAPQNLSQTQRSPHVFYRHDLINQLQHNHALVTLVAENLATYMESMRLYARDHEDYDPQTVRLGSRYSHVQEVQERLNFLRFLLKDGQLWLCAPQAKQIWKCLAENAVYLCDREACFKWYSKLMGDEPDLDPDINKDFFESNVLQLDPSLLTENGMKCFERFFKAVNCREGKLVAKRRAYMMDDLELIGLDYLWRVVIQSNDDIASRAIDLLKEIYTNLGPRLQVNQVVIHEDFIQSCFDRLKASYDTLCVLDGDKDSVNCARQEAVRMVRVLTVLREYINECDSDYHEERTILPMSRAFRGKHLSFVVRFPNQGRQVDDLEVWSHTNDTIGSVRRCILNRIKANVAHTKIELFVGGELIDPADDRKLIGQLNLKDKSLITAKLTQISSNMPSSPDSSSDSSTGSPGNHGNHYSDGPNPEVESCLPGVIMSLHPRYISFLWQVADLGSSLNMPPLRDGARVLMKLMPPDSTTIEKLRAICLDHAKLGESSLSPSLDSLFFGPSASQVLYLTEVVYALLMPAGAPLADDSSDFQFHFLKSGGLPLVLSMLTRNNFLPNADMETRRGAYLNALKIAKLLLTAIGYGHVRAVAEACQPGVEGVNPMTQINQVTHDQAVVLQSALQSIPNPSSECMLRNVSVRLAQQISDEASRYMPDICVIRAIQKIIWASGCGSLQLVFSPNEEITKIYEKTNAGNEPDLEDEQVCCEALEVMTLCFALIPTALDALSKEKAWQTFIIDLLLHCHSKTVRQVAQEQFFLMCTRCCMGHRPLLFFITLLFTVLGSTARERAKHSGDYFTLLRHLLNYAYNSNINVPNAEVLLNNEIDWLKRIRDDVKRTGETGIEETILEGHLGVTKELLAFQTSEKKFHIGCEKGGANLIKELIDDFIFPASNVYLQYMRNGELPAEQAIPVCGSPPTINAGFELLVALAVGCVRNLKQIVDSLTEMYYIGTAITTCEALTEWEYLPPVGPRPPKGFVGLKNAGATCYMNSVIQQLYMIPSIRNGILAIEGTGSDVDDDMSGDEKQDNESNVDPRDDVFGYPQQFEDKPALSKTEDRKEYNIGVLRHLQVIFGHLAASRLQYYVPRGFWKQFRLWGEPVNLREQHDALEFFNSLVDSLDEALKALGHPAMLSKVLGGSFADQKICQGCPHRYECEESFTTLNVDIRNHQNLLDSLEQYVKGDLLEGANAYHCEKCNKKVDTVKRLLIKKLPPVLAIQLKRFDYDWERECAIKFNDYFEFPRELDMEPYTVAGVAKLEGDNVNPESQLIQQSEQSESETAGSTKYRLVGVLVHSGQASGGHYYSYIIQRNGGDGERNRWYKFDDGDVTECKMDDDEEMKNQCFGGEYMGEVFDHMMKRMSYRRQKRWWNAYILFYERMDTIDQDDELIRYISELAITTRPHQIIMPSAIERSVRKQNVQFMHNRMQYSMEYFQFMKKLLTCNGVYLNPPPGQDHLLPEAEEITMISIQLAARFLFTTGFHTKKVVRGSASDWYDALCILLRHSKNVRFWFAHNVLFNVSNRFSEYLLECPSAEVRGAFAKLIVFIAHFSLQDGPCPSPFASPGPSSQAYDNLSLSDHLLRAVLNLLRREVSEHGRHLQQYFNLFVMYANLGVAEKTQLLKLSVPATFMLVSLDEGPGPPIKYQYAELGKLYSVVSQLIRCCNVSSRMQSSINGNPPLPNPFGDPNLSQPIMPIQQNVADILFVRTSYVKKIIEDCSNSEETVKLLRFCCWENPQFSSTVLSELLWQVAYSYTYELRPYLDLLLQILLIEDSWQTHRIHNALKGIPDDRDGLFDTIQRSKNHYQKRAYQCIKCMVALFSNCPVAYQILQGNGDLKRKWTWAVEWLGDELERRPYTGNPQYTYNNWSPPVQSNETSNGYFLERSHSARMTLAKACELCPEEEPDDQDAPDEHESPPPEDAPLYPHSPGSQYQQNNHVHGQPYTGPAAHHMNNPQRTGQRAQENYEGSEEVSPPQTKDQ
USP46, sequence (P62068 whole entry): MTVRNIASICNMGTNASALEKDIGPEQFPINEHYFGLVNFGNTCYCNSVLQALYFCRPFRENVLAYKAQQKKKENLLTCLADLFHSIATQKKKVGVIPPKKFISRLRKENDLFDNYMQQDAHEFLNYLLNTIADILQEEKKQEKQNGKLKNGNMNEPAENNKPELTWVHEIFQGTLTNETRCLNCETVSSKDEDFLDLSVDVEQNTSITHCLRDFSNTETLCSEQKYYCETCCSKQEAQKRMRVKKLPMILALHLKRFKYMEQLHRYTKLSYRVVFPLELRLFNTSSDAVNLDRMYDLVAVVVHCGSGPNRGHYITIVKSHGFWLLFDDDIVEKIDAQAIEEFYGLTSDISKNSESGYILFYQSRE
USP54, sequence (Q70EL1 whole entry): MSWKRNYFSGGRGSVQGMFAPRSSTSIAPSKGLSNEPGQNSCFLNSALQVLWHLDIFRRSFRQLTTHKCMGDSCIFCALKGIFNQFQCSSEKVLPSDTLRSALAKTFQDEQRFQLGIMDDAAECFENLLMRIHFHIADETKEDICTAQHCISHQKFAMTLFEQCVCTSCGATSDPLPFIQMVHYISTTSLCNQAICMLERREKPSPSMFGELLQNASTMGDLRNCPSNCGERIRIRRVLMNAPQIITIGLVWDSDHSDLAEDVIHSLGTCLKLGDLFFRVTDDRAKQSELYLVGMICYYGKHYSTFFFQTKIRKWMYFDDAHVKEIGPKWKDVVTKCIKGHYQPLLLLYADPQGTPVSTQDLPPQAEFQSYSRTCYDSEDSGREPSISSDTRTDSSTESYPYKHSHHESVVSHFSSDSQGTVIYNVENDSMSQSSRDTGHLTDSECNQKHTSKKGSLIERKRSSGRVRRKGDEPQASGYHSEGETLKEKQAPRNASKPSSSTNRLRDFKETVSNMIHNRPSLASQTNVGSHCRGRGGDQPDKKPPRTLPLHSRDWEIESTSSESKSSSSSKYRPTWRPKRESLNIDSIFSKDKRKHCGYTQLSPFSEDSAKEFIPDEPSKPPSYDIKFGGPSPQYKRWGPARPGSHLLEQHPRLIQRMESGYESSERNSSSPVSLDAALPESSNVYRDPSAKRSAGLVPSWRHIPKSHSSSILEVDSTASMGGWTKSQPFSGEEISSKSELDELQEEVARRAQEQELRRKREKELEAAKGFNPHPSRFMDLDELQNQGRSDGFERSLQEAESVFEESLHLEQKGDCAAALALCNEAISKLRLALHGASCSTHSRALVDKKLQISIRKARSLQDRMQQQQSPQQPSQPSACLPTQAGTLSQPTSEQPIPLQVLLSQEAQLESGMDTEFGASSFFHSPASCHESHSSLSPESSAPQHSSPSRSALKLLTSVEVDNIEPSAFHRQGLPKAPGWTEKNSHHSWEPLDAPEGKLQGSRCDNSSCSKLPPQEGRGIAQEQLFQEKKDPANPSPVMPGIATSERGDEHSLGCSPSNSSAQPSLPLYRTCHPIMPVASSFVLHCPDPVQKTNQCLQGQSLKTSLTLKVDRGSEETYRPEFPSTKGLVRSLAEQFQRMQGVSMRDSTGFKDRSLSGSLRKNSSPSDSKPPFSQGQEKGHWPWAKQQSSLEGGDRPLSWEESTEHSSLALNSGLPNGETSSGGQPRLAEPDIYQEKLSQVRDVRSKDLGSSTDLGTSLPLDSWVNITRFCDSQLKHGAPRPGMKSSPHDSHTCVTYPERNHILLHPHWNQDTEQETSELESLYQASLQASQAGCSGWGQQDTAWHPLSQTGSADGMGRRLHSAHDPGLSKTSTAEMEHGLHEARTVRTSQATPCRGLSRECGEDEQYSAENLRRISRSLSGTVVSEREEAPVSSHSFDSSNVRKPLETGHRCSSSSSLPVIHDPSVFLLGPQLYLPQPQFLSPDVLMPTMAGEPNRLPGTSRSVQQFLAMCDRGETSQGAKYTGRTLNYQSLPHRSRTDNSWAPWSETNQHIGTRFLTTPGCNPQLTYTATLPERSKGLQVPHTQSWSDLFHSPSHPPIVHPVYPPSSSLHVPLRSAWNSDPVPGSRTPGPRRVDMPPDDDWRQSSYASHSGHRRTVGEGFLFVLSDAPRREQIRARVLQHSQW
UniProt O00487, sequence (O00487 whole entry): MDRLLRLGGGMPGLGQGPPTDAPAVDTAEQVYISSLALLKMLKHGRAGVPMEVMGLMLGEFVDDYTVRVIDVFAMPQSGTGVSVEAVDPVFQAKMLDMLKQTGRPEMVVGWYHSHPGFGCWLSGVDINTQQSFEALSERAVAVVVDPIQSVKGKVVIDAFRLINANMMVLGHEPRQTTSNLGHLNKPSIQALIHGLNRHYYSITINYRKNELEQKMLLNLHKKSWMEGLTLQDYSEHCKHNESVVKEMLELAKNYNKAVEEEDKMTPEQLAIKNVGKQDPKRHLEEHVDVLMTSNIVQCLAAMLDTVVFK

O=C(CCl)NCc1cccc(N2CCCC2=O)c1
inactive: USP42 -0.175 | USP46 0.179 | USP47 0.109 | USP48 -0.0848 | USP5 0.238 | USP54 0.342 | USP7 -0.0593 | USP8 -0.147 | USP9X -0.272 | UniProt O00487 0.135
